PubChem BioAssay AID488890 (Southern Research Specialized Biocontainment Screening …, 2010)
Out of some 320,000 compounds screened, about 1,300 (0.41%) were called active. Inconclusive results (about 3%) are left out. The rule behind the calls is not given here. The list is a sample of the results. Entries with a potency or affinity are not part of this list.

Assay: growth inhibition of non-replicating M. tuberculosis (AID 488890);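 note: plate controls were DMSO cells for no effect and high antibiotic wells for full effect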
Conditions: Mycobacterium tuberculosis non-replicating, at 25 µM, stronger effect = higher value

Row | SMILES | inhibition [%]
1 | COc1ccc(NC(=O)COc2nc(N(C)C)nc(N(C)C)n2)cc1 | -4.63
2 | COc1ccc(CCC(=O)NC2CCCN(Cc3ccc(Cl)cc3)C2)cc1OC (stereo unspecified) | 7.24
3 | OCC[C@@H]1C[C@@H](O)[C@H](O)[C@@]2(OCCc3ccccc32)O1 | -1.04
4 | COc1cc(OC)cc(C(=O)NNC(=O)C2CCCC2)c1 | -10.6
5 | CC(C)N1CCc2c(sc(NC(=O)c3nc4ccccc4s3)c2C(N)=O)C1 | 77.9
6 | CC(=O)N1CCc2c(sc(NC(=O)C3CC3)c2-c2nc3ccccc3s2)C1 | 12.5
7 | Cc1cccc(N(CC(=O)NC(C)(C)C)C(=O)CS(=O)CC(=O)Nc2ccc(F)cc2)c1 (stereo unspecified) | -8.34
8 | COc1ccc(-c2nnc(SCc3ccc(C(=O)O)cc3)n2N)cc1 | -5.97
9 | COCCSc1nnc(NC(=O)CS(=O)(=O)c2ccccc2)s1 | 2.87
10 | O=C(CS(=O)(=O)c1ccccc1)Nc1ncc([N+](=O)[O-])s1 | -8.38
11 | Cc1nnc(NC(=O)CCS(=O)(=O)Cc2ccccc2)s1 | 57.7
12 | O=C(CCS(=O)(=O)Cc1ccccc1)Nc1nncs1 | 60.5
13 | O=C(Cc1csc(Nc2nc(=S)[nH]c3ccccc23)n1)N1CCN(c2cccc(C(F)(F)F)c2)CC1 | -8.89
14 | CC(=O)N(Cc1ccccc1)Cc1nc2sc(C)c(C)c2c(=O)[nH]1 | 5.06
15 | O=C(CN1C(=O)CSc2ccc(S(=O)(=O)N3CCOCC3)cc21)NCCCN1CCCCC1 | -5.81
16 | Cc1ccc(S(=O)(=O)CC(=O)Nc2ccc(Cl)cn2)cc1 | 53.5
17 | COc1ccc([N+](=O)[O-])cc1/C=N/NC(=O)CNC(=O)c1cccc(F)c1 | 23.1
18 | CC(C)CCOCc1nc2sc3c(c2c(=O)[nH]1)CCC(C)C3 (stereo unspecified) | 27.8
19 | CSc1nc2sc3c(c2c(=O)[nH]1)CCC(C)C3 (stereo unspecified) | -4.35

Row | SMILES | inhibition [%]
20 | O=C(CCc1c[nH]c2ccccc12)NCc1ccc2c(c1)OCO2 | 6.21
21 | CC(=O)N[C@@H](Cc1c[nH]c2ccccc12)C(=O)OCc1ccc(C#N)cc1 | 5.82
22 | O=C(CCCc1c[nH]c2ccccc12)NCc1ccc2c(c1)OCO2 | 7.12
23 | O=C(CCc1c[nH]c2ccccc12)NCCc1ccc(Cl)cc1 | -0.44
24 | NC(=O)CCc1c[nH]c2ccccc12 | -20.3
25 | O=C(Cc1c[nH]c2ccccc12)NCc1ccc(Cl)cc1 | 12.5
26 | CCOC(=O)CNC(=O)CSc1ncnc2c1nnn2-c1ccc(F)cc1 | 71.2
27 | COc1ccc(-c2sccc2C(C)C(=O)O)cc1 (stereo unspecified) | 1.98
28 | CCOc1ccc(S(=O)(=O)NCCC(=O)N2CCN(c3ccccc3O)CC2)cc1 | 0.02
29 | Cc1cc(C)nc(NS(=O)(=O)c2ccc(NC(=O)c3ccc(S(=O)(=O)N4CCOCC4)cc3)cc2)n1 | 14.6
30 | CCOCC(=O)Nc1nnc(COC)s1 | 9.42
31 | CC(=O)c1ccc(N2CCN(S(=O)(=O)c3cc4[nH]c(=O)c(=O)[nH]c4cc3C)CC2)cc1 | -6.88
32 | Cc1nnc(N/N=C/c2cc([N+](=O)[O-])c(N3CCC(C)CC3)cc2N2CCC(C)CC2)n1N | 37.3
33 | CC(C)(C)c1nnc(N/N=C/c2ccc(Br)cc2)n(N)c1=O | 12
34 | CC1CCN(c2ccc(/C=N/n3nnnc3N)cc2[N+](=O)[O-])CC1 | 6.33
35 | CCOc1cc(/C=N/Nc2nnc(C)n2N)ccc1O | 2.89
36 | NC(=O)N/N=C/c1ccc(-c2ccc([N+](=O)[O-])cc2)o1 | 45.3
37 | COc1ccc(/C=N/Nc2nnc(C)n2N)cc1OC | -3.85
38 | Cc1nnc(N/N=C/c2c(Cl)cccc2Cl)n1N | 18.3

Row | SMILES | inhibition [%]
39 | NC(=S)N/N=C/c1ccc(-c2ccc([N+](=O)[O-])cc2)o1 | 63.3
40 | COc1ccc(N(CC(=O)NCCc2ccccc2)C(=O)CCC(=O)Nc2ccccn2)cc1 | -3.83
41 | CC(C)N(CCNC(=O)c1ccc(CS(=O)(=O)c2c(Cl)cccc2Cl)o1)Cc1ccccc1 | 15.8
42 | Cc1ccc(S(=O)(=O)N2CCOCC2)cc1C(=O)OCC(=O)N(Cc1ccccc1)C(C)C | 0.48
43 | O=C(CNC(=O)c1cccs1)NCC(=O)OCc1ccc(Cl)cc1 | 15.7
44 | CCN(CC)S(=O)(=O)c1ccc(N2CCOCC2)c(NS(=O)(=O)c2ccc(OC)cc2)c1 | -8.38
45 | CCc1nc(NC(C)C)c2oc3ccccc3c2n1 | 8.44
46 | Cc1nnc(N/N=C\c2ccc(-c3ccccc3[N+](=O)[O-])o2)n1N | 63.6
47 | Cc1nnc(N/N=C\c2ccc(-c3cccc(C(=O)O)c3)o2)n1N | 12.4
48 | CCOc1cc2c(cc1OCC)C(c1ccc(F)cc1)NCC2 (stereo unspecified) | 19.2
49 | CC(CNC(=O)c1ccc(OC2CCN(Cc3ccccn3)CC2)cc1)Oc1cccnc1 (stereo unspecified) | 0.447
50 | COc1ccc(CNC(=O)CCCc2ccccc2)cc1 | 1.45
51 | COc1ccc(CCNC(=O)CCCc2ccccc2)cc1OC | 26.3
52 | CN(CC(=O)Nc1ccc(F)c(F)c1)S(=O)(=O)c1cccc2cccnc12 | 0.37
53 | O=C(COC(=O)c1ccccn1)Nc1c(Cl)cccc1Cl | 8.09
54 | COC(=O)c1ccc(COC(=O)c2cnccn2)cc1 | 55.1
55 | N#Cc1ccc(COC(=O)c2ccccn2)cc1 | 55.2
56 | O=C(OCc1c(Cl)cccc1Cl)c1cccnc1Cl | 33.3
